The panel holds about 83,000 compounds, 20% with a hit somewhere; the sample as a whole holds those more often.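 In brief: 96-well plates, 48 h treatment, single concentration, percent growth endpoint.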 The source made the active and inactive calls. How the source made its calls: active means growth percent below 10; inactive means the rest.
Key:
Experiment in all cases: NCI-60 one-dose screen, 48 h (100 = growth as untreated, 0 = no growth, -100 = all killed)
Conditions in all cases: 10 µM
RPMI-8226 leukemia = tested on: RPMI-8226 leukemia
OVCAR-8 ovarian = tested on: OVCAR-8 ovarian
OVCAR-5 ovarian = tested on: OVCAR-5 ovarian
OVCAR-4 ovarian = tested on: OVCAR-4 ovarian
SK-OV-3 ovarian = tested on: SK-OV-3 ovarian
IGROV1 ovarian = tested on: IGROV1 ovarian
OVCAR-3 ovarian = tested on: OVCAR-3 ovarian
HS 578T breast = tested on: HS 578T breast
NCI/ADR-RES ovarian = tested on: NCI/ADR-RES ovarian
T-47D breast = tested on: T-47D breast
BT-549 breast = tested on: BT-549 breast
MDA-MB-435 melanoma = tested on: MDA-MB-435 melanoma
SW-620 colon = tested on: SW-620 colon
MCF7 breast = tested on: MCF7 breast
HCT-116 colon = tested on: HCT-116 colon
HCC-2998 colon = tested on: HCC-2998 colon
KM12 colon = tested on: KM12 colon
MDA-MB-468 breast = tested on: MDA-MB-468 breast

Measured: growth

O=C1Nc2ccc(F)cc2/C1=C/c1cccc(OCc2ccccn2)c1
active: HS 578T breast -6.56% | NCI/ADR-RES ovarian 7.99% | MDA-MB-435 melanoma -9.87% | SW-620 colon -0.341% | MCF7 breast 3.16% | HCT-116 colon 1.75% | MDA-MB-468 breast -5.96%
inactive: RPMI-8226 leukemia 18.6% | OVCAR-8 ovarian 25.7% | OVCAR-5 ovarian 60.4% | OVCAR-4 ovarian 61.3% | SK-OV-3 ovarian 69.6% | IGROV1 ovarian 41.9% | OVCAR-3 ovarian 27% | T-47D breast 45% | BT-549 breast 24.1% | HCC-2998 colon 74.1% | KM12 colon 15.4%

CCOP(=O)(OCC)O[C@H]1CCC(=O)[C@@H]2[C@H]1[C@H]1C[C@@H]3[C@@]4(C)CCCC(C)(C(=O)OC)[C@@H]4CC[C@@]23C=C1C(C)C (stereo partly drawn)
active: MDA-MB-468 breast 7.96%
inactive: RPMI-8226 leukemia 21.9% | OVCAR-8 ovarian 55.5% | OVCAR-5 ovarian 92.7% | OVCAR-4 ovarian 49.5% | SK-OV-3 ovarian 54% | IGROV1 ovarian 72.1% | OVCAR-3 ovarian 67.7% | HS 578T breast 59.5% | NCI/ADR-RES ovarian 44.3% | T-47D breast 42.1% | BT-549 breast 54.9% | MDA-MB-435 melanoma 52% | SW-620 colon 56.1% | MCF7 breast 33.2% | HCT-116 colon 32.8% | HCC-2998 colon 58.9% | KM12 colon 50.9%

O=C(O)CCCCCCCCCCN1C(=O)/C(=C/c2cnc(-c3ccccc3)s2)SC1=S
inactive: RPMI-8226 leukemia 86.5% | OVCAR-8 ovarian 61.4% | OVCAR-5 ovarian 109% | OVCAR-4 ovarian 96.1% | SK-OV-3 ovarian 130% | IGROV1 ovarian 95% | OVCAR-3 ovarian 102% | HS 578T breast 117% | NCI/ADR-RES ovarian 57.5% | T-47D breast 74.2% | BT-549 breast 106% | MDA-MB-435 melanoma 87% | SW-620 colon 44.1% | MCF7 breast 28.8% | HCT-116 colon 31.8% | HCC-2998 colon 124% | KM12 colon 24.6% | MDA-MB-468 breast 90.9%

O=C(Nc1nc2ccc([N+](=O)[O-])cc2s1)Nc1ccccc1I
active: RPMI-8226 leukemia -27.9% | OVCAR-5 ovarian 5.55% | SK-OV-3 ovarian -7.59% | HS 578T breast 9.12% | NCI/ADR-RES ovarian -5.83% | T-47D breast -16.7% | BT-549 breast -18.9% | MDA-MB-435 melanoma -7.59% | SW-620 colon 7.65% | MCF7 breast -13.9% | HCT-116 colon -18.8% | HCC-2998 colon 4.48% | KM12 colon 2.86% | MDA-MB-468 breast -25.8%
inactive: OVCAR-8 ovarian 11% | OVCAR-4 ovarian 14.4% | IGROV1 ovarian 19.7% | OVCAR-3 ovarian 14.4%

O=C(Nc1ccc(I)cc1F)c1cc(-c2ccc(F)cc2F)ccc1O
active: RPMI-8226 leukemia -18.1% | OVCAR-8 ovarian 8.5% | OVCAR-5 ovarian 3.54% | SK-OV-3 ovarian -10.6% | OVCAR-3 ovarian -1.28% | HS 578T breast 2.66% | NCI/ADR-RES ovarian -8.34% | T-47D breast -22.7% | BT-549 breast -12.5% | MDA-MB-435 melanoma 0.752% | MCF7 breast -12.8% | HCC-2998 colon 5.11% | KM12 colon 6.39% | MDA-MB-468 breast -26.8%
inactive: OVCAR-4 ovarian 17.2% | IGROV1 ovarian 22.7% | SW-620 colon 10.1% | HCT-116 colon 17.2%

CS(=O)(=O)Nc1ccc(-c2ccc3c(c2)ncn3-c2ccc(NC(=O)Nc3ccc(Cl)c(C(F)(F)F)c3)cc2)cc1
active: RPMI-8226 leukemia -28.6% | OVCAR-8 ovarian -34.8% | OVCAR-5 ovarian -84.9% | OVCAR-4 ovarian -47.2% | SK-OV-3 ovarian -53.4% | IGROV1 ovarian -43.1% | OVCAR-3 ovarian -54.3% | HS 578T breast -33.2% | NCI/ADR-RES ovarian -1.05% | T-47D breast -31.2% | BT-549 breast -83.8% | MDA-MB-435 melanoma -85.4% | SW-620 colon -67% | MCF7 breast -77.8% | HCT-116 colon -87.7% | HCC-2998 colon -73.6% | KM12 colon -57.8% | MDA-MB-468 breast -50.7%

O=C(c1ccc([N+](=O)[O-])c([N+](=O)[O-])c1O)n1[nH]c(=O)c2ccccc2c1=O
inactive: RPMI-8226 leukemia 26.6% | OVCAR-8 ovarian 55.5% | OVCAR-5 ovarian 110% | OVCAR-4 ovarian 78.3% | SK-OV-3 ovarian 102% | IGROV1 ovarian 94.6% | OVCAR-3 ovarian 25.8% | HS 578T breast 77.4% | NCI/ADR-RES ovarian 35.5% | T-47D breast 49.8% | BT-549 breast 51.2% | MDA-MB-435 melanoma 53.7% | SW-620 colon 35.7% | MCF7 breast 30.5% | HCT-116 colon 30.1% | HCC-2998 colon 106% | KM12 colon 72.3%
active: MDA-MB-468 breast 0.114%

COc1ccc2[nH]c(=O)c(CSc3nccc(-c4ccc(Cl)cc4)n3)cc2c1
active: OVCAR-8 ovarian -10.4% | T-47D breast -8.11% | MCF7 breast 7.81% | HCT-116 colon -30.5% | MDA-MB-468 breast -28.5%
inactive: RPMI-8226 leukemia 17.6% | OVCAR-5 ovarian 50.9% | OVCAR-4 ovarian 36.3% | SK-OV-3 ovarian 42.1% | IGROV1 ovarian 60.9% | OVCAR-3 ovarian 44.8% | HS 578T breast 37.2% | NCI/ADR-RES ovarian 12.2% | BT-549 breast 30.6% | MDA-MB-435 melanoma 55% | SW-620 colon 45.4% | HCC-2998 colon 48.3% | KM12 colon 31.7%

COc1ccsc1/C=N/NC(=O)c1[nH]c2ccc(Br)cc2c1-c1ccccc1
active: RPMI-8226 leukemia -13.6% | OVCAR-8 ovarian -16.2% | HS 578T breast -1.24% | NCI/ADR-RES ovarian -23.9% | T-47D breast -2.72% | MDA-MB-435 melanoma 2.33% | MCF7 breast 1.13% | HCT-116 colon 0.361% | HCC-2998 colon -5.18% | KM12 colon -0.302% | MDA-MB-468 breast -6.2%
inactive: OVCAR-5 ovarian 26.6% | OVCAR-4 ovarian 22.1% | SK-OV-3 ovarian 20.9% | IGROV1 ovarian 22.6% | OVCAR-3 ovarian 25.8% | BT-549 breast 13.8% | SW-620 colon 18.4%

CC1(C)CC[C@]2(C(=O)O)CC[C@]3(C)C(=CC[C@@H]4[C@@]5(C)C/C(=C/c6ccncc6)[C@H](O)C(C)(C)[C@@H]5CC[C@]43C)[C@@H]2C1
active: MDA-MB-468 breast 5.27%
inactive: RPMI-8226 leukemia 19% | OVCAR-8 ovarian 44.5% | OVCAR-5 ovarian 67.6% | OVCAR-4 ovarian 42.6% | SK-OV-3 ovarian 65% | IGROV1 ovarian 49.1% | OVCAR-3 ovarian 40.9% | HS 578T breast 52.7% | NCI/ADR-RES ovarian 32.7% | T-47D breast 43.6% | BT-549 breast 50.8% | MDA-MB-435 melanoma 54.8% | SW-620 colon 34.6% | MCF7 breast 24.4% | HCT-116 colon 26% | HCC-2998 colon 49.1% | KM12 colon 21.1%

CC(=C(c1ccc(OCCN2CCCCC2)cc1)c1ccc(OCCN2CCCCC2)cc1)c1ccccc1
active: RPMI-8226 leukemia -31.3% | T-47D breast -20.3% | MDA-MB-435 melanoma -66% | MCF7 breast -48.3%
inactive: OVCAR-8 ovarian 53.5% | OVCAR-5 ovarian 46.3% | OVCAR-4 ovarian 63.8% | SK-OV-3 ovarian 74.6% | IGROV1 ovarian 60.7% | OVCAR-3 ovarian 28.3% | HS 578T breast 29.5% | NCI/ADR-RES ovarian 51.6% | BT-549 breast 110% | SW-620 colon 12.3% | HCT-116 colon 14.3% | HCC-2998 colon 15.7% | KM12 colon 24.4% | MDA-MB-468 breast 37.4%

Reference: PubChem BioAssay (NCI)
